Screens: PubChem BioAssay, several laboratories
Shn3 3UTR inh: Schnurri-3 reporter inhibition in Clone20 osteoblasts; Clone20 osteoblast Shn3 3'UTR firefly luciferase, 24 h; inhibition, % at 12.5 µM; 360,000 compounds, 0.52% hits;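 active = mean inhibition of at least 75% with every replicate also reaching 75%; inconclusive = mean inhibition at least 75% but some replicate below; inactive = mean inhibition below 75%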
697 NFkB inh: lowers PMA/ionomycin-induced NF-kB signal in 697 B cells | 697 B-cell NF-kB luciferase reporter, 16 h | inhibition, % at 4 µM | 330,000 compounds, 0.33% hits; in the data active = inhibition above about 35%
Gli-Sufu antag: Gli-Sufu pathway antagonism. Sufu-KO-LIGHT fibroblasts, Gli luciferase reporter luminescence. AID 588413. inhibition, % at 5 µM. 340,000 compounds, 0.74% hits;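 active = inhibition above about 55%, limit read from the data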
EBV LMP1 NFkB: inhibitors of Epstein-Barr LMP1-induced NF-kappaB reporter; LMP1-induced NF-kappaB luciferase reporter cells, luminescence; inhibition, % at 12.5 µM; 350,000 compounds, 0.69% hits; AID 504558; in the data active = inhibition above about 41%; inconclusive = no clear call, values can overlap the other calls
Jurkat NFkB inh: inhibitors of the PMA/ionomycin-induced NF-kB reporter in Jurkat cells; PMA/ionomycin-induced NF-kB luciferase reporter, luminescence; inhibition, % at 4 µM; AID 435003; 330,000 compounds, 0.53% hits; in the data active = inhibition above about 50%
TRPM1 prom inh: inhibitors of MITF-driven TRPM1 promoter in melanoma cells. AID 488899. inhibition, % at 12.5 µM. 330,000 compounds, 0.83% hits. SK-MEL-5 TRPM1 promoter luciferase, 24 h;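 active = mean inhibition across replicates of 60% or more, whatever share of single replicates reaches that level; inconclusive = some that reach 60%, reason not given; inactive = mean inhibition across replicates below 60%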
Hits are given with their value; . = inactive; ? = inconclusive; / = no result shown; ! = not confirmed by another sample. Hits are enriched below; roughly 2.3% of the tested compounds scored in any of these assays.

SMILES	Shn3 3UTR inh	697 NFkB inh	Gli-Sufu antag	EBV LMP1 NFkB	Jurkat NFkB inh	TRPM1 prom inh
C[C@H](CO)N1C[C@H](C)[C@@H](CN(C)C)Oc2c(NC(=O)Cc3ccccc3)cccc2C1=O	.	.	.	44	.	.
COc1ccc2c(c1)-c1c(ssc1=S)C(C)(C)N2S(=O)(=O)c1ccc(C)cc1	.	.	.	.	.	.
O=C1ON=C(c2ccccc2[N+](=O)[O-])/C1=C/c1cccc([N+](=O)[O-])c1O	.	.	.	71.3	.	.
Cn1nnc2cc(C(=O)NC3CCCCC3)ccc21	.	.	.	59.0	.	.
O=C(O)CC1SC(=Nc2ccccc2)N(c2ccccc2)C1=O (configuration not stated)	.	.	.	.	.	.
CCOC(=O)C1=C(C)N=C2SC(C)C(=O)N2C1c1cccc(F)c1 (configuration not stated)	.	.	.	.	.	.
COc1ccc(OC)c(NC(=O)c2sc3nc(Cc4ccccc4)cc(C(F)(F)F)c3c2N)c1	.	.	.	.	.	.
O=S(=O)(CC(CN1CCCC1)N1CCCC1)c1ccc2ccccc2c1 (configuration not stated)	.	.	.	.	.	76
O=C(COc1ccccc1)N/N=C/c1ccc([N+](=O)[O-])o1	.	.	.	.	.	68.0
COc1ccc(-c2nc(C)ncc2-c2ccccc2)c(O)c1	.	.	.	43	.	.
O=C(NC1CCCC1)c1noc2c1CCCCC2	.	.	.	41.8	.	.
COc1ccc(C(=O)OCC(=O)c2c[nH]c3ccccc23)cc1OC	.	.	.	67	.	.
CN(C)c1ccc(C=c2c3ccccc3n3c2c2c([n+]3C)CCCC2)cc1	90.9	/	88.8	42.5	/	98.2
O=C(CC(Cc1ccccc1)C(=O)O)Nc1ccc(F)cc1 (configuration not stated)	.	.	.	.	.	.
CCOc1ccccc1C(c1c(C)n(C)n(-c2ccccc2)c1=O)c1c(C)n(C)n(-c2ccccc2)c1=O	.	.	.	.	.	.
S=C(Nc1ccc(OCc2ccccc2)cc1)Nc1cccc(Cl)c1Cl	.	.	.	74.0	.	.
CCc1[nH]c(=S)c(C#N)c2c1CCCC2	.	.	.	.	.	.
O=C(c1ccccc1)N1CCN(c2ncnc3sc4c(c23)CCC4)CC1	85.1	.	.	.	.	.
CCCc1cc(=O)n2[nH]cc(-c3ccc(Cl)cc3)c2n1	.	.	.	44.1	.	.
O=C(O)C1CCCN(S(=O)(=O)c2cccs2)C1 (configuration not stated)	.	.	.	.	.	.
O=C1C=C(Nc2ccccc2)c2ccccc2C1=O	.	.	.	.	.	102.5
O=C(/C=C/c1ccc(O)c([N+](=O)[O-])c1)c1ccc2ccccc2c1	.	.	.	?	.	.
CCOC(=O)c1c2c(n(-c3ccc(OC)cc3)c1C)C(=O)C(=O)c1ccccc1-2	97	/	.	87	/	94
Cc1cc(SCC(=O)N/N=C/c2ccc(O)cc2O)c(C)cc1Br	92.6	.	.	.	.	.
O=C(Cn1c(=O)c2cccn2c2cccnc21)N1CCN(c2ccccc2F)CC1	.	.	.	71.3	.	.
SMILES	Shn3 3UTR inh	697 NFkB inh	Gli-Sufu antag	EBV LMP1 NFkB	Jurkat NFkB inh	TRPM1 prom inh
c1ccc(CNc2nc(-c3ccccn3)nc3ccccc23)cc1	.	.	.	.	.	.
CCCCN(C)C(=O)Cn1ncc2c3ccccc3n(CCC)c2c1=O	.	.	.	.	.	.
COc1ccc(S(=O)(=O)Cc2ccc(C(=O)NCc3ccc(C)cc3)o2)cc1	.	.	.	.	.	.
C=CCC1c2cccc(C(=O)O)c2C(=O)N1c1cccc(OC)c1 (configuration not stated)	.	.	.	.	.	.
Cc1ccc(C(=O)Nc2ccc3ncccc3c2)cc1	.	.	/	45	.	.
Cc1ccc2nc3c(c(Nc4ccc5c(c4)OCCO5)c2c1)CCC3	.	.	.	.	.	.
COc1ccc(NC(=O)CSc2nc3c(sc4ccccc43)c(=O)n2CCCN2CCCC2)cc1	.	.	.	.	.	83
C=CCn1c(SCC(=O)c2[nH]c(C)c(C(=O)OCC)c2C)nc2scc(-c3ccc(OC)c(OC)c3)c2c1=O	.	/	.	.	/	102
COc1ccc(/C=C/C(=O)c2ccc(C(=O)/C=C/c3ccc(OC)c(OC)c3)cc2)cc1OC	87.3	.	.	.	.	.
CCc1cccc2c1Sc1ccccc1CC2N1CCNCC1 (configuration not stated)	.	.	.	.	.	81
COc1ccc(NC(=O)COC(=O)Cc2c[nH]c3ccccc23)cc1OC	.	.	.	70	.	.
CCc1ccc(NC2=CC(=O)C(=O)c3ccccc32)cc1	.	.	.	.	.	103.5
COc1ccccc1-c1cn[nH]c(=S)n1	.	.	.	.	.	.
CCOc1ccc(N(C(C)C(=O)N2CCCCCC2)S(C)(=O)=O)cc1 (configuration not stated)	.	.	.	71	.	.
O=C1C(=O)N(c2nccs2)C(c2ccccc2)/C1=C(\O)c1ccc2c(c1)OCCO2 (configuration not stated)	.	.	/	.	.	67
CC(C)c1cc(=O)oc2c3c4c(cc12)CCCN4CCC3	.	.	.	.	.	.
COc1ccc(-c2nnn(CC(=O)Nc3ccc4c(c3)OCCO4)n2)cc1OC	85	.	.	.	.	.
COc1ccccc1C1NC(=O)CCC1[N+](=O)[O-] (configuration not stated)	.	.	.	/	.	.
O=C1CCN(Cc2ccccc2)C=C1C(=O)c1ccccc1	.	/	.	.	/	.
Cc1ccc2cc3cc(C(=O)N4CCN(Cc5ccccc5)CC4)sc3nc2c1	.	.	.	.	.	.
Cn1ncc2c(Nc3ccc(Cl)c(Cl)c3)ncnc21	.	.	.	.	.	.
COc1ccc(C2C(C#N)=C(N)OC(C(C)(C)C)=C2C#N)cc1OC (configuration not stated)	.	.	.	.	.	.
O=C1N[C@@H](Cc2c[nH]c3ccccc23)COC(=O)[C@H](Cc2ccc(F)cc2)C/C=C\C[C@H]1CC(=O)N(CCO)Cc1ccccc1	.	.	.	43	.	.
O=[N+]([O-])/C=C\c1ccc(N2CCCC2)c(F)c1	.	/	.	.	/	94
COc1ccccc1NC(=O)CSc1ncnc2c1oc1ccccc12	.	.	.	.	.	.
COc1ccc(C(=O)C(CCCCC(CN(C)C)C(=O)c2ccc(OC)cc2)CN(C)C)cc1 (configuration not stated)	.	.	.	.	.	.
CCN1C(=O)C(=CC=CN(C)c2ccccc2)SC1=S	.	/	/	.	/	/
